Results reported in PubChem BioAssay (NCI).
About 83,000 compounds went through this panel and 20% of them were active in at least one assay; those are over-represented in the sample as a whole.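 Each cell line was grown in a 96-well plate and treated with one concentration of compound for 48 hours. Values below 10 were considered active.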 Active and inactive are the calls of the source.

Tests used:
Assay in all cases: NCI-60 one-dose screen, 48 h (100 = growth as untreated, 0 = no growth, -100 = all killed)
Settings in all cases: 10 µM unless noted
T-47D breast = tested on: T-47D breast
BT-549 breast = tested on: BT-549 breast
MDA-MB-435 melanoma = tested on: MDA-MB-435 melanoma
SW-620 colon = tested on: SW-620 colon
MCF7 breast = tested on: MCF7 breast
HCT-116 colon = tested on: HCT-116 colon
HCC-2998 colon = tested on: HCC-2998 colon
KM12 colon = tested on: KM12 colon

Measured: growth

CCN(CC)CCCC(C)Nc1c(-c2ccccc2)cnc2cc(Cl)ccc12 (stereo not drawn)
inactive: BT-549 breast 87.4% | MDA-MB-435 melanoma 38.2% | SW-620 colon 70.3% | MCF7 breast 59.1% | HCT-116 colon 36.2% | HCC-2998 colon 73.4% | KM12 colon 65.3%
active: T-47D breast -44.9%

Cc1cccc(/C=N/n2c(-c3ccc(Cl)cc3)nc3c(Br)cc(Br)cc3c2=O)c1
inactive: T-47D breast 44.4% | BT-549 breast 88% | MDA-MB-435 melanoma 66% | SW-620 colon 59.1% | MCF7 breast 36.7% | HCT-116 colon 22.2% | HCC-2998 colon 55.6% | KM12 colon 52.4%

CCOC(=O)C(Cc1ccccc1)n1c(O)c(/C=N/c2ncc(Cc3ccc(Cl)cc3Cl)s2)sc1=S (stereo not drawn)
active: T-47D breast -3.64% | BT-549 breast -1.04% | MCF7 breast 3.1% | HCT-116 colon 1.61%
inactive: MDA-MB-435 melanoma 17.2% | SW-620 colon 12% | HCC-2998 colon 16.5% | KM12 colon 10.8%

Clc1ccc(C2=NN[C@H](c3cn(-c4ccccc4)nc3-c3ccccc3)C2)cc1
active: HCT-116 colon 0.0078%
inactive: T-47D breast 46.4% | BT-549 breast 92.7% | MDA-MB-435 melanoma 47.3% | SW-620 colon 48.7% | MCF7 breast 66.2% | HCC-2998 colon 90.7% | KM12 colon 74%

CCCCc1nc(Cl)c(C2CC(c3ccc(S(N)(=O)=O)cc3)=NN2c2ccc(C#N)cc2)[nH]1 (stereo not drawn)
inactive: T-47D breast 68.7% | BT-549 breast 80.6% | MDA-MB-435 melanoma 93.9% | SW-620 colon 91.8% | MCF7 breast 76.1% | HCT-116 colon 85.8% | HCC-2998 colon 109% | KM12 colon 99.8%

CCOC(=O)CCN(CCC(=O)OCC)c1ccccc1
inactive: T-47D breast 95.7% | BT-549 breast 97.9% | MDA-MB-435 melanoma 124% | SW-620 colon 103% | MCF7 breast 101% | HCT-116 colon 95.4% | HCC-2998 colon 119% | KM12 colon 93.5%

O=C1C=CN2C(=O)CC=CC2[C@@H]1O (stereo partly drawn)
inactive: T-47D breast 90.4% | BT-549 breast 102% | MDA-MB-435 melanoma 124% | SW-620 colon 111% | MCF7 breast 96.5% | HCT-116 colon 96.5% | HCC-2998 colon 114% | KM12 colon 105%

O=C1NN(C(=O)c2ccccc2)C(c2ccc(Cl)c(Cl)c2)=C/C1=C\c1ccccc1[N+](=O)[O-]
active: BT-549 breast -7.17% [6.75 µM] | MCF7 breast 8.91% [6.75 µM] | HCT-116 colon 5.02% [6.75 µM] | HCC-2998 colon -20.5% [6.75 µM] | KM12 colon 4.6% [6.75 µM]
inactive: T-47D breast 27.6% [6.75 µM] | MDA-MB-435 melanoma 58.5% [6.75 µM] | SW-620 colon 13.7% [6.75 µM]

O=S(=O)(Nc1ccc2ccccc2c1)N1CCCCC1
active: MDA-MB-435 melanoma -0.27%
inactive: T-47D breast 50.3% | BT-549 breast 47.3% | SW-620 colon 41% | MCF7 breast 49% | HCT-116 colon 55% | HCC-2998 colon 45.3% | KM12 colon 39.7%

Cn1c(-c2ccccc2)cc(=O)n1-c1ccccc1
inactive: T-47D breast 102% | BT-549 breast 110% | MDA-MB-435 melanoma 98.4% | SW-620 colon 117% | MCF7 breast 93.6% | HCT-116 colon 100% | HCC-2998 colon 100% | KM12 colon 103%

CCN1C(=O)N(CC)C2C1NN=c1s/c(=C\c3ccc(Br)cc3)c(=O)n12 (stereo not drawn)
active: MDA-MB-435 melanoma -13.6% | MCF7 breast 1.61% | HCT-116 colon 5.14% | KM12 colon 6.77%
inactive: T-47D breast 54.3% | BT-549 breast 18.2% | SW-620 colon 23.1% | HCC-2998 colon 10.2%

CCN1C(=O)/C(=C/N2N=C(c3ccc(Cl)cc3)CC2c2ccc(OC)cc2)SC1=S (stereo not drawn)
inactive: T-47D breast 70.1% | BT-549 breast 85.1% | MDA-MB-435 melanoma 97.1% | SW-620 colon 97.6% | MCF7 breast 82.4% | HCT-116 colon 85.8% | HCC-2998 colon 97.7% | KM12 colon 97.6%

CCC1=CC2CN(C1)Cc1c([nH]c3ccccc13)[C@@](C(=O)OC)(c1cc3c(cc1OC)N(C)[C@H]1[C@@](O)(C(=O)OC)[C@H](OC(C)=O)[C@]4(CC)C=CCN5CC[C@]31[C@@H]54)C2 (stereo partly drawn)
active: BT-549 breast -27.2% | MDA-MB-435 melanoma 2.28% | MCF7 breast 8.05% | HCT-116 colon -9.83% | HCC-2998 colon -36% | KM12 colon 0.29%
inactive: T-47D breast 76.1% | SW-620 colon 29.1%

COc1cc2c(=O)n(CCCN(C)C)c3c4cc[nH]c4ncc3c2cc1OC
inactive: T-47D breast 63.9% | BT-549 breast 72.5% | MDA-MB-435 melanoma 51% | SW-620 colon 24.9% | MCF7 breast 15.5% | HCT-116 colon 16.8% | HCC-2998 colon 55.7% | KM12 colon 19.2%

CS(=O)(=O)c1ccc(Cl)c([N+](=O)[O-])c1
inactive: T-47D breast 104% | BT-549 breast 111% | MDA-MB-435 melanoma 99.1% | SW-620 colon 67.9% | MCF7 breast 107% | HCT-116 colon 105% | HCC-2998 colon 109% | KM12 colon 75.3%

CCS(=O)(=O)Nc1cccc(Nc2c3cccc(C)c3nc3c(C)cccc23)c1OC
inactive: T-47D breast 22.2% | BT-549 breast 15.8% | MDA-MB-435 melanoma 54.9% | SW-620 colon 33.2% | MCF7 breast 11.6% | HCT-116 colon 22.9% | KM12 colon 15.4%
active: HCC-2998 colon 1.62%

O=C(CCl)Nc1cc(O)c2c(c1)C(=O)c1cccc(O)c1C2=O
inactive: MDA-MB-435 melanoma 13.5%
active: T-47D breast -76.4% | BT-549 breast -48.4% | SW-620 colon -73.8% | MCF7 breast -49.6% | HCT-116 colon -33.9% | HCC-2998 colon -42.3% | KM12 colon -45.8%

COc1cccc(-c2nc3sccn3c2-c2ccnc(NCCN3CCCNS3(=O)=O)n2)c1
inactive: T-47D breast 95.3% | BT-549 breast 113% | MDA-MB-435 melanoma 54.1% | SW-620 colon 127% | MCF7 breast 100% | HCT-116 colon 74.6% | HCC-2998 colon 118% | KM12 colon 103%

COc1cc(CN2CCC(N3CCCC3=O)c3ccccc32)cc(OC)c1OC (stereo not drawn)
inactive: T-47D breast 68.3% | BT-549 breast 124% | MDA-MB-435 melanoma 90.4% | SW-620 colon 92.3% | MCF7 breast 70.9% | HCT-116 colon 68.8% | HCC-2998 colon 93.2% | KM12 colon 97.1%

CC(C)=CC[C@@H]1CC2(CC=C(C)C)C(=O)C(OC3(C(=O)c4ccccc4)C(=O)C4(CC=C(C)C)C[C@@H](CC=C(C)C)C(C)(C)C(CC=C(C)C)(C4=O)C3=O)(C(=O)c3ccccc3)C(=O)C(CC=C(C)C)(C2=O)C1(C)C (stereo partly drawn)
active: T-47D breast 1.58% | BT-549 breast -2.41% | MDA-MB-435 melanoma 6.28% | SW-620 colon 9.62% | MCF7 breast 2.12% | HCT-116 colon -33.4% | KM12 colon 6.68%
inactive: HCC-2998 colon 10.7%

CC(C)c1ccc2c(c1)CCC1C2CCCC1(C)NCc1ccccc1 (stereo not drawn)
inactive: T-47D breast 12.8% | BT-549 breast 106% | MDA-MB-435 melanoma 18.2% | MCF7 breast 75.5% | HCT-116 colon 60.3% | KM12 colon 23.1%
active: SW-620 colon 3.49% | HCC-2998 colon -91.3%

CC(C)(C)c1nn(-c2ccccc2)c2c1C(=O)CSC(c1ccccc1Cl)N2 (stereo not drawn)
active: MDA-MB-435 melanoma -12.4%
inactive: T-47D breast 29.3% | BT-549 breast 44.6% | SW-620 colon 37.1% | MCF7 breast 17.1% | HCT-116 colon 16.2% | HCC-2998 colon 24.9% | KM12 colon 32.5%

Cc1ccc(NC(=O)c2sc3nc4c(cc3c2N)C(=O)CCC4)cc1Cl
inactive: T-47D breast 105% | BT-549 breast 115% | MDA-MB-435 melanoma 99.2% | SW-620 colon 113% | MCF7 breast 102% | HCT-116 colon 105% | HCC-2998 colon 103% | KM12 colon 116%

COc1cc(CN(c2ccc(C)cc2)C2OC(=O)c3ccccc32)cc(OC)c1OC (stereo not drawn)
inactive: T-47D breast 53.8% | BT-549 breast 20.8% | SW-620 colon 36.2% | MCF7 breast 13.9% | KM12 colon 17.1%
active: MDA-MB-435 melanoma -17.8% | HCT-116 colon 6.74% | HCC-2998 colon 4.25%

CCOC(=O)Cc1cc(Br)c(OCc2ccccc2)c(Br)c1
inactive: T-47D breast 85.6% | BT-549 breast 98.3% | MDA-MB-435 melanoma 96.3% | SW-620 colon 113% | MCF7 breast 107% | HCT-116 colon 93.8% | HCC-2998 colon 98.5% | KM12 colon 107%

Fc1cc(-c2cnc3nonc3n2)c(Cl)cc1Cl
inactive: T-47D breast 63.2% | BT-549 breast 99.7% | MDA-MB-435 melanoma 90.1% | SW-620 colon 38.7% | MCF7 breast 69.7% | HCC-2998 colon 103% | KM12 colon 88.2%
active: HCT-116 colon 7.65%

O=c1nc(-c2ccccc2)c2cc(-c3ccc(N4CCOCC4)cc3)ccc2[nH]1
inactive: T-47D breast 52.4% | BT-549 breast 88% | MDA-MB-435 melanoma 76.6% | SW-620 colon 86.8% | MCF7 breast 71.2% | HCT-116 colon 74.3% | HCC-2998 colon 98% | KM12 colon 85.7%

CS(=O)(=O)c1ccc(C(=O)N/N=C/c2ccc3c(c2)OCO3)cc1
inactive: T-47D breast 97.3% | BT-549 breast 109% | MDA-MB-435 melanoma 102% | SW-620 colon 105% | MCF7 breast 95% | HCT-116 colon 98.1% | HCC-2998 colon 93% | KM12 colon 95.9%

CN(C)c1ccc(C2(Cl)c3ccccc3N(C)c3ccccc32)cc1
active: HCT-116 colon 5.46%
inactive: T-47D breast 33.5% | BT-549 breast 71.9% | MDA-MB-435 melanoma 46.7% | SW-620 colon 21.6% | MCF7 breast 50.4% | HCC-2998 colon 77.4% | KM12 colon 36.7%

COc1ncnc2[nH]cc(CN3CCN(c4ccc(F)cc4)CC3)c12
inactive: T-47D breast 104% | BT-549 breast 107% | MDA-MB-435 melanoma 91.9% | SW-620 colon 108% | MCF7 breast 103% | HCT-116 colon 111% | HCC-2998 colon 104% | KM12 colon 109%

CCOC(=O)c1cc(N)nc2ccccc12
inactive: T-47D breast 93.7% | BT-549 breast 105% | MDA-MB-435 melanoma 108% | SW-620 colon 91.8% | MCF7 breast 107% | HCT-116 colon 102% | HCC-2998 colon 111% | KM12 colon 98.4%
